Activity calls are given as the source filed them.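 Rule for the calls: active = inhibition above 20% together with a positive visual image hit; inconclusive = visual image hit but inhibition not above 20%; inactive = no visual image hit.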
Assay: inhibitors of TNFa-induced NFkB p65 translocation, primary screen, imaging, HUVEC, MLSMR starter and 10KST1 sets (AID 438);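 note: compound added about 3h40 before a 20 min TNFalpha stimulation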;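 for inhibition: signal is the nuclear over cytoplasmic p65 intensity ratio per well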
Settings: HUVEC TNFa-induced p65 nuclear translocation; cell count: measured here: nuclei count (cytotoxicity indicator), at 2.08 µM; inhibition: at 2 µM, stronger effect = higher value, 0% TNFa-plus-vehicle, 100% no-TNFa wells

SMILES	inhibition	cell count
CCOCC(=O)Nc1ccc(S(=O)(=O)N2CCOCC2)cc1	-3.2% (inactive)	283
Cc1cc(NS(=O)(=O)c2ccc(NC(=O)COc3ccc(Cl)cc3)cc2)no1	0.4% (inactive)	361
COc1ccc(C2C(C(C)=O)=C(C)N=c3s/c(=C/c4ccc5c(c4)OCO5)c(=O)n32)cc1 (stereo not given)	-7.3% (inactive)	437
CCOc1ccc(OCC)c(NS(=O)(=O)c2ccc3c(c2)n(C)c(=O)c(=O)n3C)c1	-2.4% (inactive)	291
COCCn1nnnc1C(c1ccc(OC)cc1)N1CCN(c2ccccc2F)CC1 (stereo not given)	-1.9% (inactive)	476
CCOC(=O)Nc1ccc2c(CN3C(=O)NC4(CCCC4)C3=O)cc(=O)oc2c1	3.5% (inactive)	744
CCc1ccc(C2CC(c3cccc(OC)c3)n3nc(N)nc3N2)cc1 (stereo not given)	7.5% (inactive)	528
CCOC(=O)N1CCC(NC(=O)CCC(=O)N2CC(C)Oc3ccc(Cl)cc32)CC1 (stereo not given)	12.5% (inactive)	326
COc1cccc(C2CC(c3ccc(C)cc3)Nc3nc(N)nn32)c1 (stereo not given)	2.3% (inactive)	538
CC1=C/C(=C/N(C)c2ccccc2)C(=O)S1	-3.5% (inactive)	582
CCCN(CCC)C(=O)C1CCN(c2cc(C)nc3c(-c4ccc(OC)c(OC)c4)c(C)nn23)CC1	6.6% (inactive)	651
CSc1nc2ccc(S(=O)(=O)N3CCOCC3)cc2s1	-2.2% (inactive)	328
O=C(CSc1ncn[nH]1)c1ccco1	-13.5% (inactive)	746
CCNc1ccc2c(Cl)cc(=O)oc2c1	-2.5% (inactive)	356
Cn1c(N2CCC(C(N)=O)CC2)nc2c1c(=O)n(Cc1ccc(Br)cc1)c(=O)n2C	-2.7% (inactive)	537
COCCOC(=O)C1=C(C)OC(N)=C(C#N)C1c1ccc2c(c1)OCO2 (stereo not given)	-0.5% (inactive)	468
COc1ccc(S(=O)(=O)N(CCN2CCOCC2)Cc2cc(OC)ccc2OC)cc1	8.5% (inactive)	426
COC(=O)c1nc(N)sc1-c1ccccc1	7.2% (inactive)	592
CC(C)C(c1nnnn1C1CCCC1)N1CCN(C(=O)c2ccco2)CC1 (stereo not given)	9.7% (inactive)	426
O=C(Nc1ccccc1-c1nc2ccccc2o1)c1ccc2c(c1)OCCO2	-7.2% (inactive)	530

SMILES	inhibition	cell count
N#Cc1nc(COc2ccccc2Cl)oc1N1CCCCCC1	1.1% (inactive)	577
Cn1c(C(=O)NCCCN2CCN(c3ccc(F)cc3)CC2)cc2c(=O)n(C)c3ccccc3c21	1.1% (inactive)	655
Cc1[nH]c(=O)[nH]c(=O)c1S(=O)(=O)N1CCCC(C(=O)NCc2ccco2)C1 (stereo not given)	-2.8% (inactive)	377
COc1ccc(C(=O)CSc2nc(C)cc(=O)[nH]2)cc1	6.5% (inactive)	291
Nc1nc(N2CCN(C/C=C/c3ccccc3)CC2)nc2ccccc12	7.3% (inactive)	563
COc1ccc(OC)c(C(=O)c2ccc(C(=O)O)cc2)c1	10.6% (inactive)	415
CCOC(=O)N1CCN(C(=O)c2ccc(CS(=O)(=O)c3ccc(OC)cc3)o2)CC1	2% (inactive)	516
CN1C(=O)C(O)(CC(=O)c2ccc3c(c2)OCO3)c2ccccc21 (stereo not given)	6% (inactive)	340
O=C(COC(=O)c1cc(S(=O)(=O)N2CCOCC2)cs1)c1ccccc1	-5.5% (inactive)	692
CN1CCN(S(=O)(=O)c2ccc(NC(=O)c3ccc(F)cc3)cc2)CC1	0% (inactive)	624
CCOCCCNC(=O)c1cc2sc(Cl)cc2n1CC	17.9% (inactive)	449
O=C(Nc1ccc(O)cc1)C1CCCN1S(=O)(=O)c1ccc(F)cc1 (stereo not given)	-2.1% (inactive)	598
COc1ccc(CCNc2oc(-c3ccco3)nc2C#N)cc1	15.1% (inactive)	560
Cc1cc(OCC(O)CN2CCN(CCO)CC2)ccc1C(C)C (stereo not given)	-0.5% (inactive)	428
CCOC(=O)c1c(N)nn(C(=O)C(C)C)c1-c1ccccc1	-2.1% (inactive)	690
CCOC(=O)c1cccc(NC(=O)C2CCN(S(=O)(=O)c3cccs3)CC2)c1	-5.7% (inactive)	369
CCOC(=O)c1cccc(NC(=O)CSc2nc3cccnc3n2C)c1	-8.4% (inactive)	782
O=C(OCC(=O)c1cccs1)C1=COCCO1	-7.6% (inactive)	656
CCCc1cc(C(=O)Nc2ccccc2C(=O)OC)no1	5.5% (inactive)	864
CCCCOc1ccc(-c2nnn(C(C)(C)C(=O)OC)n2)cc1	-6.3% (inactive)	602
